Compound activity: PubChem BioAssay, National Center for Advancing Translational Sciences (NCATS)
Only some compounds are listed: those with a hit (about 4.7% of all), similar ones and a draw of the others.
D1 antag: Antagonist of Human D 1 Dopamine Receptor: qHTS. D(1A) dopamine receptor (Homo sapiens), P21728. HEK293 TREx D1 cells, calcium flux, dopamine EC80; active compounds read low. activity change, negative = inhibition, % at 10 µM. hit rate 3.2% among 360,000; in the data active means activity change below about -30%
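After overnight tetracycline induction at 30 C, force-coupled D1 HEK293 cells took up a no-wash calcium dye at room temperature. Compounds were added and monitored 180 s, and the response to EC80 dopamine was then recorded.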
D1 potentiator: Potentiators of Human D1 Dopamine Receptor: qHTS | D(1A) dopamine receptor (Homo sapiens), P21728 | HEK293 TREx D1 cells, calcium flux, dopamine EC20 potentiation | potentiation, % at 10 µM | hit rate 0.036% among 360,000; in the data active means potentiation above about 30%
TRHR enhancer: qHTS for Small Molecule Agonists and Allosteric Enhancers of Human TRH Receptor: Primary Screen for Enhancers; Thyrotropin-releasing hormone receptor (Homo sapiens), P34981; hit rate 0.66% among 360,000; enhancement, % at 2 µM; TRHR cells, fluo-8 calcium fluorescence, EC20 TRH enhancement; AID 493056, 2011; in the data active means enhancement above about 30%
Target sequence (P34981 whole entry, looked up): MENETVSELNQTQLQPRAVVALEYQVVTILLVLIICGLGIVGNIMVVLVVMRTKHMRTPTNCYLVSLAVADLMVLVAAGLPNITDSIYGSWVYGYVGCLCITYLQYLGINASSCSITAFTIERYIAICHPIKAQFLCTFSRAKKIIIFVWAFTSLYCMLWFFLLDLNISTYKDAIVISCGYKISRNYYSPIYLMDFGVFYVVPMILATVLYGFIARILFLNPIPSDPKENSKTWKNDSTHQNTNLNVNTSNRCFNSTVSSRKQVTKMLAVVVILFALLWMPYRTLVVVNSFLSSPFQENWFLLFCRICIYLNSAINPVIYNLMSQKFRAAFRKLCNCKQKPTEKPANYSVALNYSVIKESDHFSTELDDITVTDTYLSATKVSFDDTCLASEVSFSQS
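TRHR-expressing cells loaded with fluo-8 calcium dye were read kinetically (ex 480/em 530) during compound addition, then stimulated with an EC20 of TRH (10 nM final). Enhancement of the Gq-mediated intracellular calcium response was scored.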
TRHR ag: qHTS for Small Molecule Agonists and Allosteric Enhancers of Human TRH Receptor: Primary Screen for Agonists. TRHR cells, calcium flux fluo-8, FDSS agonist mode. activation, % at 2 µM. Thyrotropin-releasing hormone receptor (Homo sapiens), P34981. hit rate 0.18% among 360,000. AID 493084, 2011
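TRHR-expressing cells, plated overnight in medium with 10% serum, were loaded with fluo-8 calcium dye at room temperature. After a 10 s baseline, library compound was pin-added and calcium release was recorded kinetically (ex 480/em 530) as agonist response.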
D1 ag: Allosteric Agonists of the Human D1 Dopamine Receptor: qHTS; D(1A) dopamine receptor (Homo sapiens), P21728; hit rate 1% among 360,000; activation, % at 2 µM; AID 504660, 2011; HEK293 T-REx D1 cells, calcium flux, agonist mode
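Tetracycline-induced HEK293 TREx D1 cells, force-coupled to calcium signalling, were dye-loaded with a no-wash calcium kit. Compound was pin-added after a 10 s baseline. Fluorescence was read kinetically at 1 cycle/s for 180 s, with calcium rises flagged as agonism.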
Numbers stand for hits; . = inactive; / = no result shown. Unless noted, no stated cut-off is given here; in the data, active means activation above about 30%; inactive means the rest.

SMILES | D1 antag | D1 potentiator | TRHR enhancer | TRHR ag | D1 ag
Cc1ccsc1/C=C/C(=O)O | . | . | . | . | .
Cc1cc(C)nc(/N=C2\NC(=O)CC(C(=O)O)N2c2ccc(Cl)cc2)n1 (stereo not given) | -62 | . | . | . | .
COc1cccc(NC(=O)Cn2c(=O)n(CCC(=O)NCCc3ccc(Cl)cc3)c(=O)c3ccccc32)c1 | . | . | . | . | .
CC1=C(C(=O)N2CCc3ccccc32)C2(CCC(C)CC2)OC1=O (stereo not given) | -78 | . | . | . | .
Cc1cccn2c(=O)cc(CSc3nnc(NC(=O)C(C)C)s3)nc12 | . | . | . | . | .
CC(C)(C)c1ccc(C(=O)NCCCNC(=O)c2ccco2)cc1 | . | / | . | . | .
N#C/C(=C/c1cc[nH]c1)C(N)=S | . | . | 32.7 | . | .
Cc1ccc(CSCc2ccc(C(=O)NCCc3ccc(Cl)cc3)o2)cc1 | -41 | . | . | . | .
CCOC(=O)c1c(C)[nH]c(NC(=O)NNC(=O)c2ccccc2Cl)c1C | -31 | . | . | . | .
Cc1ccc(C)c(N2CCN(C(=S)NC3CCCCC3)CC2)c1 | . | . | . | . | .
O=C(CSc1nc(-c2ccccc2)ns1)N1CCOCC1 | . | . | . | . | .
CCOC(=O)C(Oc1ccc2c(-c3ccccc3)cc(=O)oc2c1)c1ccccc1 (stereo not given) | -31.0 | . | . | . | .
Cc1ccccc1CSc1nc2cccnc2n1Cc1ccc(C(=O)NC2CC2)cc1 | . | . | . | . | .
COc1cc(C(=O)Nc2ccc(C(C)=O)cc2)c(Br)c(OC)c1OC | . | . | . | . | .
CCOc1ccc(CNCc2c(C(=O)O)c(C)n(Cc3c(F)cccc3Cl)c2C)cc1OC | . | . | . | . | .
Cc1c(NS(=O)(=O)c2ccc3c(c2)n(C)c(=O)n3C)c(=O)n(-c2ccccc2)n1C | . | . | . | . | .
Cc1ccc(NS(=O)(=O)c2ccc3c(c2)OCCCO3)cc1S(=O)(=O)N1CCOCC1 | -35 | . | . | . | .
CCN(Cc1ccccc1)C(=O)C(C)OC(=O)c1cc(S(=O)(=O)Nc2c(C)n(C)n(-c3ccccc3)c2=O)ccc1C (stereo not given) | -69 | . | . | . | .
Cc1cc2nc(-c3ccc(NC(=O)C(C)C)cc3)oc2cc1C | -33 | . | . | . | .
Cc1cccc(OCCSc2nc3ccccc3n2CC(=O)N2CCOCC2)c1C | . | . | . | . | .
CCN1C(=O)/C(=C\N2CCCCCC2)SC1=S | . | . | . | . | .
CCc1ccc(NC(=O)C2CCN(S(=O)(=O)c3c(C)noc3C)CC2)cc1 | . | . | . | . | .
O=C(CCn1c(=O)[nH]c2ccccc2c1=O)N1CCN(c2ccc(Cl)cc2)CC1 | -32 | . | . | . | .
COC(=O)c1ccc(C(=O)OC)c(NC(=O)CN(C)Cc2cccc(Cl)c2Cl)c1 | . | . | . | . | .
C[C@H](C(=O)O)c1cccc(C(=O)c2ccccc2)c1 | -54.2 | . | . | . | .
SMILES | D1 antag | D1 potentiator | TRHR enhancer | TRHR ag | D1 ag
CCOc1ccc(N2C(=O)C3C4C=CC(CC4)C3C2=O)c([N+](=O)[O-])c1 (stereo not given) | . | . | . | . | .
Cc1ccc2nc(N3CCN(C(=O)c4ccc(F)cc4)CC3)c(C#N)cc2c1 | -46.4 | . | . | . | .
CCOC(=O)CSC1=NC(=O)/C(=C\c2ccc(Cl)cc2)S1 | . | . | . | . | 100.3
CC(C)Nc1nc(NC(C)C)nc(OCCOC(=O)c2ccccc2)n1 | . | . | . | . | .
CCOc1cc(CNCCc2ccc(S(N)(=O)=O)cc2)ccc1OCC(=O)NC(C)(C)C | . | . | . | . | .
Cc1ccc(Cn2c(=O)c3cccnc3n(Cc3ccc(C)cc3)c2=O)cc1 | -30 | . | . | . | .
COc1ccccc1Nc1sc(C(=O)c2ccc(F)cc2)c(N)c1S(=O)(=O)c1ccc(C)cc1 | . | . | . | . | 31.9
CCC(SC1=NCCS1)C(=O)Nc1ccc(S(N)(=O)=O)cc1 (stereo not given) | -46 | . | . | . | .
O=c1[nH]c2ccccc2cc1CN(CC1CCCO1)S(=O)(=O)c1ccccc1 (stereo not given) | -34.9 | . | . | . | .
